# Experimental data: PubChem BioAssay (NCATS)
# Values without a mark were called inactive. Results filed as inconclusive are left out. A call without a number means that no potency is given here. Calls of active or inactive are those of the source. Unless noted, the call rests on the fitted dose curve; in most records, active means well fitted curve in either direction with a large enough effect (not every such curve was filed as active); inconclusive means small, poorly fitted or top-dose-only effect, or another doubt; inactive means flat fitted curve, though single readings scatter.
# Tests used:
# [1] = AP1 Signaling Pathway (AID 357); settings: ME-180 AP-1-bla reporter, EGF-induced, beta-lactamase ratio, 5 h; at 17.2 µM (top of the series) unless noted;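 further: ME-180 reporter cells stimulated with EGF at its EC50 level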
# Method in brief: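 Titration-series screen for positive or negative modulators of EC50 EGF-induced signaling in ME-180 cells carrying an AP-1-driven beta-lactamase reporter. After 5 hours at 37 degrees Celsius, CCF4 460nm/530nm emission ratio gave %Activity; AC50 values derived.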
# [2] = NFAT Signaling Pathway (AID 444); settings: Jurkat NFAT-bla M1, carbachol, beta-lactamase ratio, 5 h; at 17.2 µM (top of the series) unless noted;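 further: carbachol stimulus at about its EC50 of 1 µM final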
# Method in brief: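 Jurkat cells carrying an NFAT-driven β-lactamase reporter and co-transfected muscarinic M1 receptor were treated with compound plus carbachol (1 uM final, an EC50 level) for 5 h at 37 °C. CCF4 loading followed for 1 h at RT; 460/530 nm ratio gave %activity.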
# [3] = Stat Signaling Pathway (AID 446);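 further: ME-180 cervical cancer cells given 40 pM IL-6 alongside compound; SIE-controlled beta-lactamase reporter measured as 460/530 nm FRET emission ratio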
# Method in brief: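 Normalization used AC90 stimulation (300 pM IL-6) and AC90 inhibition (125 nM pan-JAK inhibitor at 40 pM IL-6). The underlying signal is SIE-driven beta-lactamase in ME-180 cells after 5 h IL-6 exposure with compound.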
# [4] = target: Glucocorticoid receptor (Homo sapiens) (UniProt P04150); test: GR-GFP Redistribution (AID 450;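 active means compounds whose dose series gives a full or clear partial fitted curve of increased nuclear translocation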; further: potency means the concentration at half of the fitted maximal effect); settings: U2OS GR-GFP nuclear translocation, laser cytometry, 2 h
# [5] = target: Glucocorticoid receptor (Homo sapiens) (UniProt P04150); test: GR-EFC Redistribution (AID 451; calls by dose curve; further: potency means the concentration at half of the fitted maximal effect); settings: CHO-K1 GR-EFC translocation, beta-gal luminescence, 2 h
# Method in brief: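 CHO-K1 cells stably expressing nuclear-localized β-gal enzyme acceptor and GR fused C-terminally to the enzyme donor fragment; ligand-driven nuclear translocation restores β-gal by complementation. Compounds titrated up to 46 uM final, 2 h at 37 °C; luminescence read.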
# [6] = target: 3',5'-cyclic-AMP phosphodiesterase 4B (Homo sapiens) (UniProt Q07343); test: qHTS Assay for Inhibitors of PDE-IV (AID 607; active means well fitted activation curve with a large enough effect in the main read-out, with a control signal flat, not every such curve was filed as active)
# Method in brief: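 HEK293 ACTOne cells with CNG channel (1000/well), endogenous PDE4; membrane potential dye, compounds up to 22.9 uM final. Fluorescence Ex 535/Em 590; RO 20-1724 (100 uM final) as reference.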
# [7] = target: Guanine nucleotide-binding protein G(i) subunit alpha-1 (Homo sapiens) (UniProt P63096); test: qHTS Assay for Inhibitors of RGS12 GoLoco Motif Activity (Green Fluorophore) (AID 879; active means well fitted curve in the direction sought with a large enough effect; an effect the other way counts as inactive or inconclusive;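 further: negative values mean loss of peptide binding seen as reduced polarization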)
# Method in brief: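 A drop in FITC polarization marked displacement of the FITC-tagged RGS12 GoLoco peptide (10 nM) from Gαi1 (50 nM). Compounds were incubated 10 min at room temperature in Tris pH 7.5 buffer containing 150 mM NaCl, 0.1 mM GDP and 0.05% NP40; unlabeled peptide titration served as control.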
# [8] = target: Cytochrome P450 2D6 (Homo sapiens) (UniProt P10635); test: qHTS Assay for Inhibitors and Substrates of Cytochrome P450 2D6 (AID 891; active means well fitted curve in the direction sought with a large enough effect; an effect the other way counts as inactive or inconclusive; further: nearly all actives have a fitted effect of over 60% in size; further: potency means the concentration at half of the fitted maximal effect;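 on activity change, negative = inhibition: luciferin methyl ether substrate demethylated by CYP2D6 with NADPH regeneration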)
# Method in brief: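 Luminescent read-out of luciferin formed by 5 nM human CYP2D6 demethylating 30 uM Luciferin-ME EGE (Km level) over 60 min at room temperature after NADPH regeneration addition. Data normalized to full inhibition by 1.43 uM quinidine.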
# [9] = target: Pyruvate kinase PKM (Homo sapiens) (UniProt P14618); test: qHTS Assay for Activators of Human Muscle Pyruvate Kinase (AID 954; active means well fitted curve in the direction sought with a large enough effect, not every such curve was filed as active)
# Method in brief: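 Compound pinned into substrate mix (0.5 mM PEP, 0.1 mM ADP), then 0.1 nM PKM2 added; 1 h, RT. Stop/detection luciferase reagent added, luminescence read. Normalized to no-inhibition and no-enzyme or reference-inhibitor controls.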
# [10] = target: Alpha-galactosidase (Coffea arabica) (UniProt Q42656); test: Counterscreen for Glucocerebrosidase Inhibitors: qHTS Assay for Coffee Bean alpha-Galactosidase at pH 4.5 (AID 957; active means well fitted curve in the direction sought with a large enough effect; an effect the other way counts as inactive or inconclusive)
# Method in brief: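 Quantitative HTS of compounds (0.7 nM to 77 uM) against coffee bean alpha-galactosidase at pH 4.5, measuring 4-methylumbelliferone fluorescence released from 80 uM substrate.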
# [11] = target: Alpha-galactosidase A (Homo sapiens) (UniProt P06280); test: Counterscreen for Glucocerebrosidase Inhibitors: qHTS Assay for Human alpha-Galactosidase at pH 4.5 (AID 992; active means well fitted curve in the direction sought with a large enough effect; an effect the other way counts as inactive or inconclusive)
# Method in brief: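 Steps: enzyme (2 nM final), then compound across 0.7 nM to 77 uM, then 80 uM fluorogenic galactopyranoside substrate; incubate 20 min at room temperature; quench at pH 10; measure fluorescence at 365/440 nm.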
# [12] = target: Alpha-galactosidase (Coffea arabica) (UniProt Q42656); test: Counterscreen for Glucocerebrosidase Inhibitors: qHTS Assay for Coffee Bean alpha-Galactosidase at pH 5.9 (AID 998; active means well fitted curve in the direction sought with a large enough effect; an effect the other way counts as inactive or inconclusive)
# Method in brief: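 In 50 mM citric acid pH 5.9 with 0.005% Tween-20, coffee bean enzyme hydrolyses 80 uM 4-MU alpha-D-galactopyranoside over 20 min at RT. Activity is normalized to controls; AC50 comes from Hill-modelled concentration-response data.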
# [13] = target: Mitogen-activated protein kinase 10 (Mus musculus) (UniProt Q61831); test: JNK3 AlphaScreen Assay (AID 530);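 further: kinase came from lysate of stimulated human HepG2 cells; signal reports phosphorylation of biotinylated GST-cJun 1-79 at Ser73 with 10 µM ATP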
# Method in brief: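 Biotinylated GST-cJun(1-79) served as substrate for JNK3 in HepG2 lysates stimulated with IL-1beta and TNF-alpha. ATP was 10 uM final, pH 7.6. Ser73 phosphorylation was quantified by AlphaScreen (680 nm excitation).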
# [14] = qHTS Assay for Identification of Small Molecule Agonists for Thrombopoietin (TPO) Signaling Pathway (AID 917; active means well fitted curve in the direction sought with a large enough effect; an effect the other way counts as inactive or inconclusive)
# Method in brief: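 Stimulation at the TPO EC50 (26 pM final) was used to detect activators. Ba/F3 mouse cells bearing human TPO receptor and a luciferase reporter under the Glycoprotein IIb promoter were exposed to compounds for 24 hrs at 37 C.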
# [15] = qHTS Assay for Identification of Small Molecule Agonists for Hypoxia Response Element Signaling Pathway (AID 914; active means well fitted activation curve with a large enough effect in the signal ratio, with a control signal flat, not every such curve was filed as active; the % refers to the signal ratio); settings: ME-180 (cervical carcinoma) HRE-bla reporter, beta-lactamase ratio, CoCl2, 17 h; activation: hits give high values
# Method in brief: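 Reporter activity (beta-lactamase, CCF4 460nm/530nm ratio) in HRE-bla ME-180 cells is recorded after 17 h compound exposure with EC50 CoCl2 at 37 degrees Celsius. AC50 values come from titration data.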
# [16] = target: Cytochrome P450 3A4 (Homo sapiens) (UniProt P08684); test: qHTS Assay for Activators of Cytochrome P450 3A4 (AID 885; active means well fitted curve in the direction sought with a large enough effect; an effect the other way counts as inactive or inconclusive; further: nearly all actives have a fitted effect of over 65% in size)
# Method in brief: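 Human CYP3A4 dealkylates Luciferin-PPXE to luciferin, which luciferase detection converts to light. Substrate was at its KM (25uM), buffer 200mM KPO4, reaction 60 min at RT.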
# [17] = qHTS Assay for Identification of Small Molecule Antagonists for NFkB Signaling Pathway (AID 895; active means well fitted inhibition curve with a large enough effect in the signal ratio, with a control signal flat, not every such curve was filed as active; the % refers to the signal ratio)
# Method in brief: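 NFkB-bla ME-180 cervical carcinoma cells with beta-lactamase reporter under NFkB response element; compounds added, then TNF alpha at 10 pM final (EC50), 5 h at 37 C. LiveBLAzer substrate 2 h, room temperature; emission 460/530 nm at 405 nm excitation.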
# [18] = target: Cytochrome P450 1A2 (Homo sapiens) (UniProt P05177); test: p450-cyp1a2 (AID 410; calls by dose curve)
# Method in brief: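 Read-out is luminescence from luciferin produced by CYP1A2 demethylation of Luciferin-ME (100uM, at Km). Detection reagent stopped the 60 min NADPH-dependent reaction; signals were normalized to 57 uM furafylline.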
# [19] = target: Cytochrome P450 2C9 (Homo sapiens) (UniProt P11712); test: qHTS Assay for Inhibitors and Substrates of Cytochrome P450 2C9 (AID 883; active means well fitted curve in the direction sought with a large enough effect; an effect the other way counts as inactive or inconclusive; further: nearly all actives have a fitted effect of over 60% in size)
# Method in brief: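 A luminogenic readout tracked human CYP2C9 (10nM) converting deoxyluciferin (100uM, at KM) in 25mM KPO4 during 60 min at 37C with regenerated NADPH. Values normalized to 57uM sulphaphenazole as complete inhibition.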
# [20] = target: Cytochrome P450 2C19 (Homo sapiens) (UniProt P33261); test: qHTS Assay for Inhibitors and Substrates of Cytochrome P450 2C19 (AID 899; active means well fitted curve in the direction sought with a large enough effect; an effect the other way counts as inactive or inconclusive; further: nearly all actives have a fitted effect of over 60% in size)
# Method in brief: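 NADPH-dependent conversion of Luciferin-H EGE (10uM, at KM) by 5nM enzyme in 50mM KPO4, 60 min at 37C following 10 min compound preincubation. Stopped with luciferin detection buffer; luminescence read after 20 min.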
# Sequence of Pyruvate kinase PKM (Homo sapiens) (P14618 whole entry, looked up): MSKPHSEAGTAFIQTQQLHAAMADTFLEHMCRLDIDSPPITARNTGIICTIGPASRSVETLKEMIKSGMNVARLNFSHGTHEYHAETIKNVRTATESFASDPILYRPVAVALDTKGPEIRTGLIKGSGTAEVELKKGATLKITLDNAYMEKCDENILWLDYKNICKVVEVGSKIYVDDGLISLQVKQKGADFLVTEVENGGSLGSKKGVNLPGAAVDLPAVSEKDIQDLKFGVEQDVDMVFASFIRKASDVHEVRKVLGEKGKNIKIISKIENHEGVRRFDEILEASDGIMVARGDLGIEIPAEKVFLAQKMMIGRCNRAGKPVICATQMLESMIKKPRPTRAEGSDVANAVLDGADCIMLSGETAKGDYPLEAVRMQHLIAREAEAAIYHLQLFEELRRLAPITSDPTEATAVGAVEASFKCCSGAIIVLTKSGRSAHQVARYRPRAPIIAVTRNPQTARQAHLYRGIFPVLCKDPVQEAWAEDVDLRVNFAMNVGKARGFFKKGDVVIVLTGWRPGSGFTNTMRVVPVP
# Sequence of Glucocorticoid receptor (Homo sapiens) (P04150 whole entry, looked up, the tested form may be a part): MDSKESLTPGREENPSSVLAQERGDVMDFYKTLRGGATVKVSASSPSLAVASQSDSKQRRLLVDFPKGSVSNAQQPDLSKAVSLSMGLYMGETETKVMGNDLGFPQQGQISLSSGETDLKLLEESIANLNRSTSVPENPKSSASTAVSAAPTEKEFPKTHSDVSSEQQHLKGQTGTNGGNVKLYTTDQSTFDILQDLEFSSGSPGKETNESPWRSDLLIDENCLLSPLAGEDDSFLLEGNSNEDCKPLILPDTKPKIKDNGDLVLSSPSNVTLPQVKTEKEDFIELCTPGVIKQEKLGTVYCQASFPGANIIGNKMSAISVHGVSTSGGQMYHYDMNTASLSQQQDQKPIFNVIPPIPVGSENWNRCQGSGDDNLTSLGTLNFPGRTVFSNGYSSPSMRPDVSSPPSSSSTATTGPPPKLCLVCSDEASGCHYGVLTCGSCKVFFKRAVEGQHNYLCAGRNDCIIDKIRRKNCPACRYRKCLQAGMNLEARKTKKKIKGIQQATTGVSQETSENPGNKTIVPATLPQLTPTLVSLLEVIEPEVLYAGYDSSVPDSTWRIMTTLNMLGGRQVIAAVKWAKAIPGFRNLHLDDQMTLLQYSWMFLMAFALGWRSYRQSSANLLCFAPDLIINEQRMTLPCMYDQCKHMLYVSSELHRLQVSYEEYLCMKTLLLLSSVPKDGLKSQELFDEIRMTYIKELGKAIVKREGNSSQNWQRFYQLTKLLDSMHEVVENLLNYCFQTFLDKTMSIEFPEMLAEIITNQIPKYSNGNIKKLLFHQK
# Sequence of 3',5'-cyclic-AMP phosphodiesterase 4B (Homo sapiens) (Q07343 whole entry, looked up): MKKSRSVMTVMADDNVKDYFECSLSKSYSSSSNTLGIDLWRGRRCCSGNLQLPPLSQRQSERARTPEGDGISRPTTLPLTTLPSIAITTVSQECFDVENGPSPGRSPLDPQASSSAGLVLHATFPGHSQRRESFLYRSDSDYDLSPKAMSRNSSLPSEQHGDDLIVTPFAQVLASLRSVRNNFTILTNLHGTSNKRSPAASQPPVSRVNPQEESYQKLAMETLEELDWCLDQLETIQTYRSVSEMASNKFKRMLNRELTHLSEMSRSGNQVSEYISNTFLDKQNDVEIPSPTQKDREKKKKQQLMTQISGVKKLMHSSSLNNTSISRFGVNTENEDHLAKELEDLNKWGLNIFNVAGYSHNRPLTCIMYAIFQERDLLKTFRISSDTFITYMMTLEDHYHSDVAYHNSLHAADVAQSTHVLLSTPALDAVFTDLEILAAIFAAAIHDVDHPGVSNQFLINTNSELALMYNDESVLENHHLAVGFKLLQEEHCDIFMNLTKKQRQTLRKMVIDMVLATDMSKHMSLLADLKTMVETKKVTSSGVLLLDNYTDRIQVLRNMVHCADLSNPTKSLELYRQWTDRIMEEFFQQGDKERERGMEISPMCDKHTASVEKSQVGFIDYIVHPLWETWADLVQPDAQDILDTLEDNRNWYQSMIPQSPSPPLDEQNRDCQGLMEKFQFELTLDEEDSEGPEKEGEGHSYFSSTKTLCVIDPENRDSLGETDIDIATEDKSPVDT
# Sequence of Alpha-galactosidase A (Homo sapiens) (P06280 whole entry, looked up): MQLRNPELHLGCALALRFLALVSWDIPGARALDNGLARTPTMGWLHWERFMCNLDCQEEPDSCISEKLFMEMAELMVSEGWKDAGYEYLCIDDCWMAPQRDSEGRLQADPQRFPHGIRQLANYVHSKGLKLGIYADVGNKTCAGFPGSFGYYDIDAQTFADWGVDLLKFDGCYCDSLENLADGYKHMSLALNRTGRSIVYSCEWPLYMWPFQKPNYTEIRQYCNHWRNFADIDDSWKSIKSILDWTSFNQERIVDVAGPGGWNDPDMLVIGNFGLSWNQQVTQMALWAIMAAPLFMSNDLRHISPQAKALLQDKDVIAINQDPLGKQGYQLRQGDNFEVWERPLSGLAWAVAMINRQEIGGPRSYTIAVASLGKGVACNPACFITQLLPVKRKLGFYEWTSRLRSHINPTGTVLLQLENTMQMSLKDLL
# Sequence of Alpha-galactosidase (Coffea arabica) (Q42656 whole entry, looked up): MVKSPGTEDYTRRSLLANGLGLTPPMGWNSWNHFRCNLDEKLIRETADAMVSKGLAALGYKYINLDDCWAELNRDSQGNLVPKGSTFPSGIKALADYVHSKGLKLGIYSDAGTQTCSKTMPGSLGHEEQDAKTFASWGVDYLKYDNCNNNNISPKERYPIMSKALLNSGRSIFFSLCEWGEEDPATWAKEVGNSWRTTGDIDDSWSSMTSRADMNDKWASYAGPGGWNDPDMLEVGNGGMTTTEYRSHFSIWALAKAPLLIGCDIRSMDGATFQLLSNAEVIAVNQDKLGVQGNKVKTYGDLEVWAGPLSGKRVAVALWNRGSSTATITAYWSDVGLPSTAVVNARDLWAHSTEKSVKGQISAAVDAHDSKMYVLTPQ
# Sequence of Cytochrome P450 2D6 (Homo sapiens) (P10635 whole entry, looked up): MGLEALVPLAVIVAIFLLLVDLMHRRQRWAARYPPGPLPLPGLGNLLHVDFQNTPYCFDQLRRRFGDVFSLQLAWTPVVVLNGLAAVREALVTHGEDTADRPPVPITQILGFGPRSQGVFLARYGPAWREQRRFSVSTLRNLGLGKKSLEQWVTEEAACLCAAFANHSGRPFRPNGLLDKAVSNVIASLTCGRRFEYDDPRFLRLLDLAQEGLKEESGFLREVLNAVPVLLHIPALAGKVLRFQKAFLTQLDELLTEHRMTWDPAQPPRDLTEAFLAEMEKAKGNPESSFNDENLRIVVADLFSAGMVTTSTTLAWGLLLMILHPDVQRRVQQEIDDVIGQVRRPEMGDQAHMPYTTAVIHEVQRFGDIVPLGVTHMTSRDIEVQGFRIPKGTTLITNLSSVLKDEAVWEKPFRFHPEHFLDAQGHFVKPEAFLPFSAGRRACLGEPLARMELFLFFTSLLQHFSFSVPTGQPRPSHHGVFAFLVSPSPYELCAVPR
# Sequence of Guanine nucleotide-binding protein G(i) subunit alpha-1 (Homo sapiens) (P63096 whole entry, looked up): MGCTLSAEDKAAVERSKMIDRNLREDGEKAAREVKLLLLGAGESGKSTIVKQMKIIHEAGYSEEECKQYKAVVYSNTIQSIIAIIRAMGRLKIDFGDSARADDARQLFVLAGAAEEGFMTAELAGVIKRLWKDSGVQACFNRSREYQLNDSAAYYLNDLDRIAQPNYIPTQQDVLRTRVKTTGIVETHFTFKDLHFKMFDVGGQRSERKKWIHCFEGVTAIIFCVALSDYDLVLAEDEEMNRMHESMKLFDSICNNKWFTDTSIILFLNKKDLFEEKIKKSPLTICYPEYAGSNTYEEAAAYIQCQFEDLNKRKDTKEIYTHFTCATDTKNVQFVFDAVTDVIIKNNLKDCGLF
# Sequence of Cytochrome P450 3A4 (Homo sapiens) (P08684 whole entry, looked up): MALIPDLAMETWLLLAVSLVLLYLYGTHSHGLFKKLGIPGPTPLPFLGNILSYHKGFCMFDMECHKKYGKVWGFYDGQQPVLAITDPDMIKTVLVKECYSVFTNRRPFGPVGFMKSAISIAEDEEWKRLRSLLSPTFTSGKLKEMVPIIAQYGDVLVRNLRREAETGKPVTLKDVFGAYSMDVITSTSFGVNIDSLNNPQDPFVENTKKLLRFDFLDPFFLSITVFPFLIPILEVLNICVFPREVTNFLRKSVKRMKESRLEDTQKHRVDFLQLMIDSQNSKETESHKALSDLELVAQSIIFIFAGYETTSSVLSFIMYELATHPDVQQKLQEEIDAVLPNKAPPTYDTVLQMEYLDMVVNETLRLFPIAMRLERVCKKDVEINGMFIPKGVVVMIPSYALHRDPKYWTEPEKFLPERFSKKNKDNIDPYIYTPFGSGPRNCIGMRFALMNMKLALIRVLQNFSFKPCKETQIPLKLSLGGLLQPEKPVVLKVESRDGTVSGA
# Sequence of Cytochrome P450 2C9 (Homo sapiens) (P11712 whole entry, looked up): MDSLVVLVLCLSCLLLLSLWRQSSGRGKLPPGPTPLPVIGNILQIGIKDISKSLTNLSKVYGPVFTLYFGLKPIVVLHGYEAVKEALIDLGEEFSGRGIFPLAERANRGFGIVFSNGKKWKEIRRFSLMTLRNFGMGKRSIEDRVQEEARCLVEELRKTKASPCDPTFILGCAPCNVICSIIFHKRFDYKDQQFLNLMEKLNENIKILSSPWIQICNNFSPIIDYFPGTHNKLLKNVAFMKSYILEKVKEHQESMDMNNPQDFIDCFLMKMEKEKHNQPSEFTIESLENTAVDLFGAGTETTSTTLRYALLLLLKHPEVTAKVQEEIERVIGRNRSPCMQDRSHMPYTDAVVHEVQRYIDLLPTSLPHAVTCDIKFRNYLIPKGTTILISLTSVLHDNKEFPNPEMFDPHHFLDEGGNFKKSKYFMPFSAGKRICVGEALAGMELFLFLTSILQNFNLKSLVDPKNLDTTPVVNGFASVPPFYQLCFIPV
structure (smiles),measurement,setting,value
COc1ccc2c(c1)[C@]13CCCC[C@@H]1[C@H](C2)N(C)CC3,"activity change, negative = inhibition",[1],12% [at 38 µM]
same,"activity change, negative = inhibition",[2],-11.7% [at 38 µM]
same,outcome,[3],inactive
same,Potency,[4],> 46 µM
same,Potency,[5],> 46 µM
same,outcome,[6],inactive
same,Potency,[7],inactive
same,Potency,[8],2.51 µM (active)
same,outcome,[9],inactive
same,outcome,[10],inactive
same,outcome,[11],inactive
same,outcome,[12],inactive
CC[C@H](CO)NC(=O)[C@@H]1C=C2c3cccc4[nH]cc(c34)C[C@@H]2N(C)C1,"activity change, negative = inhibition",[1],2.51% [at 38 µM]
same,"activity change, negative = inhibition",[2],-0.886% [at 38 µM]
same,outcome,[3],inactive
same,Potency,[5],> 46 µM
same,outcome,[13],inactive
same,outcome,[6],inactive
same,outcome,[14],inactive
same,outcome,[9],inactive
same,outcome,[10],inactive
same,outcome,[11],inactive
same,outcome,[12],inactive
CC1=C(C(=O)OC(C)C)[C@]2(C(=O)N(CC(N)=O)c3ccccc32)C(C#N)=C(N)O1,"activity change, negative = inhibition",[1],16.8%
same,"activity change, negative = inhibition",[2],-13.4%
same,outcome,[3],inactive
same,Potency,[4],> 20.6 µM
same,activation,[15],-4.16%
C[N+]1(C)CCO[C@@](O)(c2ccc(-c3ccc([C@]4(O)C[N+](C)(C)CCO4)cc3)cc2)C1,"activity change, negative = inhibition",[1],-2.41% [at 38 µM]
same,"activity change, negative = inhibition",[2],-10.8% [at 38 µM]
same,outcome,[3],inactive
same,Potency,[4],> 46 µM
same,Potency,[5],> 46 µM
same,outcome,[13],inactive
same,outcome,[6],inactive
same,Potency,[7],inactive
same,Potency,[16],inactive
same,Potency,[17],inactive
same,outcome,[14],inactive
same,outcome,[9],inactive
same,outcome,[10],inactive
same,outcome,[11],inactive
same,outcome,[12],inactive
CC1(C)CC(n2[nH]c(=O)c3c2NC(=O)CSC3c2ccccc2)CCO1 (centres undefined),"activity change, negative = inhibition",[1],0.712%
same,"activity change, negative = inhibition",[2],-1.52%
same,outcome,[3],inactive
same,Potency,[4],> 20.6 µM
same,activation,[15],18.8%
O=c1[nH]c(=O)n(CCc2ccccc2)c(O)c1C=NCCN1CCNCC1,"activity change, negative = inhibition",[1],17.3%
same,outcome,[3],inactive
same,Potency,[4],> 20.6 µM
NC(=NCCC[C@@H](N)C(=O)O)N[N+](=O)[O-],"activity change, negative = inhibition",[1],2.85% [at 38 µM]
same,"activity change, negative = inhibition",[2],2.93% [at 38 µM]
same,outcome,[3],inactive
same,Potency,[4],> 46 µM
same,Potency,[5],> 46 µM
same,outcome,[13],inactive
same,outcome,[6],inactive
CCc1nc(N2CCNCC2)c(C#N)c2c1CSC(C)(C)C2,"activity change, negative = inhibition",[1],-1.4%
same,outcome,[3],inactive
same,Potency,[4],> 20.6 µM
O=C1C[C@H]2OCCC=C3CN4CC[C@@]56c7ccccc7N1[C@@H]5[C@H]2[C@H]3C[C@@H]46,Potency,[18],inactive
same,Potency,[4],> 46 µM
same,Potency,[5],> 46 µM
same,outcome,[13],inactive
same,outcome,[6],inactive
same,Potency,[19],inactive
same,Potency,[8],inactive
same,Potency,[20],inactive
